From PubChem BioAssay (NCI)
This is part of a sample that, as a whole, favours compounds with a hit. Of some 79,000 tested, about 15% had one in any assay. Rule as the data show it: active = growth inhibition above about 70%; inactive = the rest.

How the values were obtained:
[1] = NCI Yeast Anticancer Drug Screen. Data for the rad50 strain (AID 155);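 also: 0% = growth of vehicle-only cultures of the same strain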; conditions: S. cerevisiae rad50 strain growth inhibition; at 50.0 µM; stronger effect = higher value
Summary of the method: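 Cells are treated with compound, grown, and their growth is then scored against vehicle-only cultures of the same repair-deficient yeast strain.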

[2] = NCI Yeast Anticancer Drug Screen. Data for the mec2-1 strain (AID 157); conditions: S. cerevisiae mec2-1 strain, at 50.0 µM, stronger effect = higher value
Summary of the method: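 Vehicle-treated cultures served as reference for growth inhibition of compound-exposed mec2-1 yeast.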

[3] = NCI Yeast Anticancer Drug Screen. Data for the sgs1 mgt1 strain (AID 161);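 also: 0% = growth of cultures given vehicle only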; conditions: S. cerevisiae sgs1 mgt1 strain, at 50.0 µM, stronger effect = higher value
Summary of the method: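 Test agents were incubated with a DNA-repair-mutant yeast strain. Growth was then read and compared against vehicle-treated controls.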

[4] = NCI Yeast Anticancer Drug Screen. Data for the cln2 rad14 strain (AID 165);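 also: 0% = growth equal to vehicle treated cultures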; conditions: S. cerevisiae cln2 rad14 strain, at 50.0 µM, stronger effect = higher value
Summary of the method: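 Each compound was tested on cln2 rad14 yeast. Inhibition of growth was calculated against vehicle-exposed controls.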

[5] = NCI Yeast Anticancer Drug Screen. Data for the bub3 strain (AID 167); conditions: S. cerevisiae bub3 mutant strain, at 50.0 µM, stronger effect = higher value
Summary of the method: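 Part of a panel of yeast mutants defective in DNA damage repair or cell cycle regulation. Each strain is grown with compound, and inhibition is calculated relative to solvent-treated cultures.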

[6] = NCI Yeast Anticancer Drug Screen. Data for the mlh1 rad18 strain (AID 175); conditions: S. cerevisiae mlh1 rad18 strain growth inhibition; at 50.0 µM; stronger effect = higher value
Summary of the method: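 Vehicle-treated cultures served as the reference for growth inhibition in a yeast strain carrying DNA damage repair alterations exposed to each compound.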

Measured: growth inhibition

CC(=O)OC1CCCC2CCCC21 (stereo not given)
inactive: [1] 0.2% | [2] 5.2% | [3] 1.25% | [4] -5.7% | [5] -2.35% | [6] -3.75%

O=C(CC(=O)N(C(=O)/C=C\c1ccccc1)c1ccc(Cl)cc1)N1N=C(c2ccccc2)C(N=Nc2cccc([N+](=O)[O-])c2)C1=O (stereo not given)
inactive: [1] 7.5% | [2] 3.45% | [3] 9.5% | [4] 1.75% | [5] 14.7% | [6] 5.5%

CC(C)CCCC(C)C1CCC2C3CC=C4CC(OP(=O)(N5CC5)N5CC5)CCC4(C)C3CCC12C (stereo not given)
inactive: [1] 26.8% | [2] 1.4% | [3] 11.4% | [4] 19.3% | [5] -4.1% | [6] 12.2%

C[C@@]1(N2C(=O)OC(c3ccccc3)C2=O)C(=O)N2CCS[C@@]21c1ccccc1 (stereo not given in full)
inactive: [1] 4.2% | [2] 2.6% | [3] 11.8% | [4] 11.3% | [5] 5.85% | [6] 1.25%

CN(C)c1ncnc2ncn(C3OC(CO)C(O)C3O)c12 (stereo not given)
inactive: [1] 67.6% | [2] 46.6% | [3] 60.2% | [4] 7.3% | [5] -13.2% | [6] 61.7%

CC(O)COC1CCCCC1 (stereo not given)
inactive: [1] -2.75% | [2] -10.9% | [3] 3.85% | [4] -7.25% | [5] -3.95% | [6] -0.95%

C(=C/c1ccc(-c2ccccc2)cc1)/C=C/c1ccc(-c2ccccc2)cc1
inactive: [1] 3.3% | [2] 4% | [3] -0.2% | [4] -29.2% | [5] 6.95% | [6] 17.9%

COC(=O)[C@@]12CN(C)[C@@H](C(C)(C)C)N1C(=O)OC2c1ccccc1 (stereo not given in full)
inactive: [1] 24.4% | [2] -25.4% | [3] -23.1% | [4] -1.8% | [5] 36.6% | [6] -8.35%

COc1ccc(CCCc2cc3c(cc2OC)OCO3)cc1
inactive: [1] 5.6% | [2] -4.1% | [3] 15.5% | [4] -8.65% | [5] 35.6% | [6] 12.2%

CC1CC(C)C2=NOS3=C2C1=NO3 (stereo not given)
inactive: [1] 43.3% | [2] 16.6% | [3] 36.1% | [4] 21.4% | [5] 28.4% | [6] 22.9%

C1CC2CC1CC2C1CO1 (stereo not given)
inactive: [1] 3.45% | [2] -6.15% | [3] 4.85% | [4] 0.75% | [5] 0.5% | [6] 4.7%

O=S(=O)(O)n1ccnc1 (tested in a mixture with another compound)
inactive: [1] 20.9% | [2] 12.3% | [3] 1.3% | [4] -27.9% | [5] 14.7% | [6] 18.4%

CCOCCOc1nc(C)cc(C)c1C#N
inactive: [1] -30.9% | [2] -41.5% | [3] -8.05% | [4] -6.4% | [5] -29.5% | [6] -20.9%

O/N=C1\CCCC\C1=N/O.O/N=C1\CCCC\C1=N/O.[Pt]
inactive: [1] 34.8% | [2] -0.8% | [3] 8.05% | [4] 19.3% | [5] -1.75% | [6] 8.05%

CCn1c2ccc(N=C=O)cc2c2c3[nH]c(=O)c4cccn4c3ccc21
inactive: [1] -30.9% | [2] 10.2% | [3] -9.4% | [4] 0.55% | [5] -1.8% | [6] 1.25%

CC(OCc1ccccc1)C(NC(=O)C1CSSCC(NC(=O)C(Cc2ccccc2)NC(=O)OCc2ccccc2)C(=O)NC(Cc2ccccc2)C(=O)NC(Cc2cn(C=O)c3ccccc23)C(=O)NC(CCCCNC(=O)OCc2ccccc2)C(=O)NC(C(C)OCc2ccccc2)C(=O)N1)C(N)=O (stereo not given)
inactive: [1] -10.7% | [2] 0.7% | [3] -4.75% | [4] 21.1% | [5] 23.8% | [6] -3%

C#CCSC(=N)N
inactive: [1] 5.4% | [2] -6.9% | [3] 8.9% | [4] 5.2% | [5] 8.8% | [6] 5.75%

O=[N+]([O-])CC1CCCCC1
inactive: [1] -2.7% | [2] -19.9% | [3] 6.85% | [4] 14.3% | [5] -1.3% | [6] 19.1%

O=C(O)COc1ccccc1C1CCCCC1
inactive: [1] 0.15% | [2] 7.6% | [3] 6.25% | [4] -4.9% | [5] -18.6% | [6] -2.2%

Cc1ccc(N2CCN(c3ccc([N+](=O)[O-])cc3)CC2)cc1Cl
inactive: [1] -6.15% | [2] 7.15% | [3] 2.85% | [4] -12.4% | [5] 0.15% | [6] -28.3%

COC(=O)C(=O)Cc1nc2ccccc2s1
inactive: [1] 6.25% | [2] 1.35% | [3] 6.15% | [4] -29.8% | [5] -7.3% | [6] 7.3%

COc1ccc(-c2nc(N3CCCC3)no2)cc1
inactive: [1] -0.85% | [2] -4.65% | [3] 32.1% | [4] 3.85% | [5] 31.1% | [6] -20.9%

CCCCCCCCSC(SCCCCCCCC)=C1C(=O)N(c2ccccc2)N=C1C
inactive: [1] -5.9% | [2] -12.3% | [3] 2.2% | [4] 19.6% | [5] -28.1% | [6] -13%

COc1cccc(-c2cc(=O)c3cc(OC)ccc3[nH]2)c1
inactive: [1] -19.8% | [2] -1.6% | [3] -14% | [4] 6.15% | [5] 13.2% | [6] -13.3%

CC(=O)OCC1OC(OCC[N+](C)(C)C)C(OC(C)=O)C(OC(C)=O)C1OC(C)=O (stereo not given)
inactive: [1] -1.65% | [2] 14.9% | [3] -15.6% | [4] -2.4% | [5] -7.35% | [6] 15.3%

O=[N+]([O-])c1ccccc1-c1ccccc1CO
inactive: [1] -22% | [2] -19.2% | [3] -41.4% | [4] -23.4% | [5] -18.4% | [6] -28.9%

Cc1ccc(S(=O)(=O)NCCC(=O)O)cc1
inactive: [1] -1.75% | [2] -11.1% | [3] -9.65% | [4] -9.3% | [5] -3.3% | [6] -4.85%

NC(N)=N/N=C/c1oc(-c2ccc(S(=O)(=O)O)o2)c(-c2ccc(S(=O)(=O)O)o2)c1[N+](=O)[O-]
inactive: [1] -21.4% | [2] 9.6% | [3] -22% | [4] 6.6% | [5] -3.35% | [6] 0.95%

CN(C)c1ccc(C(c2cc3c(cc2O)OCO3)N2CCN(C(c3ccc(N(C)C)cc3)c3cc4c(cc3O)OCO4)CC2)cc1 (stereo not given)
inactive: [1] 39.8% | [2] 31.4% | [3] 28.9% | [4] 9.3% | [5] 13.8% | [6] 36.5%

CNc1ccccc1C
inactive: [1] 37.6% | [2] -15.4% | [3] -8.1% | [4] -82.1% | [5] 18.9% | [6] 23%

Cc1cc(O)cc(C)c1Cl
inactive: [1] 17.2% | [2] -25.9% | [3] 5.95% | [4] -21.2% | [5] 12.9% | [6] 11.2%

O=C1NC(=O)C(=CN2C(=O)/C(=C/c3ccc([N+](=O)[O-])cc3)SC2=S)C(=O)N1
inactive: [1] -0.4% | [2] 33.2% | [3] 40.6% | [4] 20.4% | [5] 20.6% | [6] 21.9%

CN(/N=C\c1ccc2ccccc2c1)C1=NCCN1
inactive: [1] 5.65% | [2] 0.25% | [3] -14.8% | [4] -63% | [5] 4.1% | [6] -12.1%

COc1ccc(/C(Cl)=C(\C=N/O)c2ccc(OC)c(OC)c2)cc1OC
inactive: [1] -8.45% | [2] 11.9% | [3] -0.7% | [4] 2.05% | [5] 8.15% | [6] -7.45%

C[C@]12CC[C@H](OC3CCCCO3)CC1=CC[C@@H]1C2CC[C@]2(C)/C(=N/OCCC#N)CCC12 (stereo not given in full)
inactive: [1] 16.9% | [2] 15.2% | [3] -3.85% | [4] -49.4% | [5] 3.3% | [6] 28.1%

COc1cc(C2=N/C(=C\c3cc(Cl)cc(Cl)c3O)C(=O)O2)cc(OC)c1OC
inactive: [1] -33.7% | [2] -23.6% | [3] 2.85% | [4] -12.6% | [5] -2.9% | [6] -2.8%

CC1(C)Cc2c(oc3ncnc(N)c23)CS1
inactive: [1] -10.3% | [2] -14.1% | [3] -8.8% | [4] -4.75% | [5] -4.65% | [6] 9.2%

CC(=O)Nc1ccc(C(=O)NN2C(=O)C(Cl)C2c2ccccc2O)cc1 (stereo not given)
inactive: [1] -24.8% | [2] -16.3% | [3] -45.9% | [4] 0.15% | [5] -38.1% | [6] -32.9%

Cn1c(=O)c2c(nc3sc4c(n32)C(=O)c2c(O)ccc(O)c2C4=O)n(C)c1=O
inactive: [1] 21.6% | [2] 30.2% | [3] 51.5% | [4] 55.2% | [5] 41% | [6] -7.2%

CN=NNc1ccc(C#N)cc1
inactive: [1] 7.3% | [2] 1.4% | [3] -1.85% | [4] -14.1% | [5] -6.65% | [6] 5.5%
